PubChem BioAssay AID1159580 (chemical genetic matrix, 2015)
Several values for one entry are separate records, joined by “and”; a condition that tells them apart may be missing. Equal entries are not always repeated. Among all 5,500 compounds or so, about 2,000 (36%) were called active. Another 18% or so got no clear call; they are omitted. Rule as the data show it: active = normalized growth mostly below about 0.91 (no sharp cut-off); inconclusive = no clear call, values can overlap the other calls; inactive = mostly above about 0.92. The list shows a part of the results.

Experiment: chemical genetic growth profiling, strain panel (AID 1159580);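 also: tested at 20 µM; growth read once vehicle control cultures reached saturation at 30 °C; 1 = growth at the plate median or of vehicle wells; lower values mean less growth of the strain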
Settings: S. cerevisiae deletion strains, growth OD

Measured: normalized growth

NS(=O)(=O)c1cc2c(cc1Cl)NC(C(Cl)Cl)NS2(=O)=O (configuration not stated)
inactive: locus YAL021C, strain ccr4, active compounds read low 0.977 | locus YAL026C, strain drs2, active compounds read low 0.968 | locus YAL030W, strain snc1, active compounds read low 0.978 | locus YBL061C, strain skt5, active compounds read low 0.985 | locus YBR009C, strain hhf1, active compounds read low 0.919 | locus YBR021W, strain FUR4, active compounds read low 1.01 | locus YBR023C, strain chs3, active compounds read low 0.978 | locus YBR171W, strain sec66, active compounds read low 0.972 | locus YBR229C, strain ROT2, active compounds read low 1.01 | locus YBR231C, strain swc5, active compounds read low 0.979 | locus YBR279W, strain paf1, active compounds read low 0.984 | locus YCL011C, strain gbp2, active compounds read low 0.96 | locus YCL016C, strain dcc1, active compounds read low 0.967 | locus YCL029C, strain bik1, active compounds read low 1.02 | locus YCL069W, strain vba3, active compounds read low 0.988 | locus YCR088W, strain abp1, active compounds read low 0.96 | locus YDL005C, strain med2, active compounds read low 0.974 | locus YDL035C, strain GPR1, active compounds read low 0.991 | locus YDL040C, strain nat1, active compounds read low 0.986 | locus YDL074C, strain BRE1, active compounds read low 1.01 | locus YDL101C, strain DUN1, active compounds read low 1 | locus YDL134C, strain PPH21, active compounds read low 1.02 | locus YDL185W, strain tfp1, active compounds read low 1.02 | locus YDL192W, strain arf1, active compounds read low 1.02 | locus YDR001C, strain nth1, active compounds read low 0.957 | locus YDR069C, strain doa4, active compounds read low 0.989 | locus YDR101C, strain arx1, active compounds read low 1.01 | locus YDR137W, strain rgp1, active compounds read low 0.97 | locus YDR150W, strain NUM1, active compounds read low 1.01 | locus YDR159W, strain sac3, active compounds read low 0.918 | locus YDR162C, strain NBP2, active compounds read low 1.01 | locus YDR195W, strain ref2 0.992 | locus YDR297W, strain sur2, active compounds read low 0.984 | locus YDR318W, strain mcm21, active compounds read low 1.02 | locus YDR334W, strain swr1, active compounds read low 0.979 | locus YDR335W, strain msn5, active compounds read low 0.963 | locus YDR388W, active compounds read low 1.02 | locus YDR392W, strain spt3, active compounds read low 0.917 | locus YDR502C, strain sam2, active compounds read low 1.01 | locus YEL003W, strain gim4, active compounds read low 0.976 | locus YEL037C, strain rad23, active compounds read low 0.98 | locus YEL061C, strain CIN8 (second series), active compounds read low 0.971 | locus YEL061C, strain CIN8, active compounds read low 1.01 | locus YER015W, strain faa2, active compounds read low 0.977 | locus YER016W, strain bim1, active compounds read low 0.926 | locus YER110C, active compounds read low 1.02 | locus YER111C, strain swi4, active compounds read low 0.982 | locus YER155C, strain BEM2 (second series), active compounds read low 1.03 | locus YER155C, strain BEM2, active compounds read low 1.01 | locus YER167W, strain BCK2, active compounds read low 1.01 | locus YFR010W, strain ubp6, active compounds read low 0.984 | locus YGL078C, strain dbp3, active compounds read low 1.01 | locus YGL086W, strain mad1, active compounds read low 1.01 | locus YGL167C, strain pmr1, active compounds read low 0.963 | locus YGL173C, strain kem1, active compounds read low 0.998 | locus YGL227W, strain vid30, active compounds read low 0.98 | locus YGL240W, strain doc1, active compounds read low 0.99 | locus YGL248W, strain PDE1, active compounds read low 0.997 | locus YGL253W, strain hxk2, active compounds read low 0.976 | locus YGR135W, strain pre9, active compounds read low 1.01 | locus YGR252W, strain gcn5, active compounds read low 0.991 | locus YHR013C, strain ard1, active compounds read low 0.914 | locus YHR027C, strain rpn1, active compounds read low 0.975 | locus YHR030C, strain SLT2, active compounds read low 1.01 and 0.993 | locus YHR079C, strain IRE1 (second series), active compounds read low 1.01 | locus YHR079C, strain IRE1, active compounds read low 0.989 | locus YHR094C, strain hxt1, active compounds read low 1.01 | locus YHR129C, strain ARP1, active compounds read low 0.993 | locus YHR142W, strain chs7, active compounds read low 0.981 | locus YHR200W, strain rpn10, active compounds read low 1.01 | locus YIL066C, strain RNR3, active compounds read low 1.02 | locus YIL073C, strain SPO22, active compounds read low 1.06 | locus YIL125W, strain kgd1, active compounds read low 1.01 | locus YIR030C, strain dcg1, active compounds read low 1.02 | locus YJL092W, strain hpr5, active compounds read low 0.987 | locus YJL095W, strain BCK1 (second series), active compounds read low 0.973 | locus YJL095W, strain BCK1, active compounds read low 0.991 and 0.983 | locus YJL115W, strain asf1, active compounds read low 0.963 | locus YJL129C, strain trk1, active compounds read low 0.968 | locus YJL134W, strain LCB3, active compounds read low 1.01 | locus YJL154C, strain vps35, active compounds read low 0.978 | locus YJL164C, strain tpk1, active compounds read low 0.94 | locus YJL166W, strain qcr8, active compounds read low 0.993 | locus YJL168C, strain set2, active compounds read low 1.01 | locus YJL187C, strain SWE1 (second series), active compounds read low 1.01 | locus YJR043C, strain POL32, active compounds read low 1 | locus YJR066W, strain TOR1, active compounds read low 0.931
